Consider 13 compounds from PubChem BioAssay AID2284377 (EPA ToxCast).

Records with an inconclusive call do not appear. Active and inactive are the calls of the source. Rule for the calls: active = hit-call score of the fitted dose curve at least 0.9, where 1 is the maximum; inconclusive = response in the unintended direction; inactive = score below 0.9.

In general, AC50 refers to the midpoint of the concentration-response curve, whichever way the signal moves.

Estrogen receptor (Homo sapiens), sequence (P03372 whole entry, looked up): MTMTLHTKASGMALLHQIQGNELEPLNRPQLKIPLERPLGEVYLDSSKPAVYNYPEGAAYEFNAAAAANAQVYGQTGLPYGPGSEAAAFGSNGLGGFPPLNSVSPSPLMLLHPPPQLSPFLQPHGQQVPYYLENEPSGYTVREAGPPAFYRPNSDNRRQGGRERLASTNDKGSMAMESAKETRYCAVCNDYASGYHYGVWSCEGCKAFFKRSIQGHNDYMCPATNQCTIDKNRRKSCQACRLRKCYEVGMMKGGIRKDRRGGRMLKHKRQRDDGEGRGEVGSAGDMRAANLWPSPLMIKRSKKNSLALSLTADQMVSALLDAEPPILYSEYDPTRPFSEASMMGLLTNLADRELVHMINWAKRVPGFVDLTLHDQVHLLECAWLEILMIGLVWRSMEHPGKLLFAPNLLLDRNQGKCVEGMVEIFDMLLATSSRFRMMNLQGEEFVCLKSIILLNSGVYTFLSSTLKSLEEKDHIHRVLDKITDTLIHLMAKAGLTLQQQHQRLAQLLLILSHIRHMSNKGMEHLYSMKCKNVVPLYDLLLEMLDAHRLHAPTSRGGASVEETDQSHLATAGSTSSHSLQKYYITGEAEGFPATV

This experiment has as its target Estrogen receptor (Homo sapiens) (UniProt P03372). Kind of experiment: ERF_TW_NR_COA_hESR1: Eurofins (ERF) Nuclear Receptor (NR) Functional Coactivator Assay for human Estrogen Receptor alpha (ERa) Agonism. On the procedure:
ERF_TW_NR_COA_hESR1 is a biochemical, single-readout assay that uses extracted gene-proteins in a cell-free assay. Measurements were taken 0.16 hours after chemical dosing in a 96-well plate. See ERalpha Human Estrogen NHR Functional Agonist Coactivator Assay, Panlabs.ERF_TW_NR_COA_hESR1 is an assay component calculated from the ERF_TW_NR_COA_hESR1 assay. It is designed to measure FRET using a type of binding reporter as detected by fluorescence intensity of estriol with fluorimetry technology.Data from the assay component ERF_TW_NR_COA_hESR1 was analyzed at the assay endpoint, ERF_TW_NR_COA_hESR1, in the positive analysis fitting direction relative to DMSO as the negative control and baseline of activity. Using a type of binding reporter, gain-of-signal activity can be used to understand changes in binding as they relate to gene ESR1. To generalize the intended target to other relatable targets, this assay endpoint is annotated to the nuclear receptor intended target family, where the subfamily is steroid.
Test compound and/or vehicle is incubated with the 7 nM estrogen receptor alpha (ERalpha)-LBD and coactivator peptide for 10 minutes at RT. Determination of the amount of complex formed is read spectrofluorimetrically at 520 nm/490 nm. Test compound-induced increase fluorescence by 50 percent or more (>/=50%) relative to the 1 uM Estriol response indicates possible ERalpha receptor agonist activity.
For the compound `FC(F)(F)C(F)(F)C(F)(F)C(F)(F)C(F)(F)C(F)(F)I`, the AC50 was 4.11 µM (active).

On to `OCCCC(F)(F)C(F)(F)C(F)(F)C(F)(F)C(F)(F)C(F)(F)C(F)(F)F`, for which the half-maximal activity concentration (AC50) is 43.3 µM (active).

Regarding `O=C(CC(=O)C(F)(F)C(F)(F)C(F)(F)F)c1cccs1`, the result was inactive.

`N=C(N)C(F)(F)C(F)(F)C(F)(F)C(F)(F)C(F)(F)C(F)(F)C(F)(F)F`: the compound was classed as inactive.

`NC(=O)C(F)(F)C(F)(F)C(F)(F)C(F)(F)C(F)(F)C(F)(F)C(F)(F)F`: the result was inactive.

`O=P(O)(O)OCCC(F)(F)C(F)(F)C(F)(F)C(F)(F)C(F)(F)C(F)(F)F`: the AC50 is 9.12 µM (active).

Turning to `FC(F)(I)C(F)(F)C(F)(F)C(F)(F)C(F)(F)C(F)(F)I`, the AC50 is 7.81 µM (active).

Consider `OCC(F)(F)C(F)(F)C(F)(F)C(F)(F)C(F)(F)C(F)(F)CO`, for which the AC50 was 1.53 µM (active).

As for `OCC(F)(F)C(F)(F)C(F)(F)C(F)(F)C(F)(F)C(F)(F)C(F)(F)C(F)(F)CO`, the concentration at half-maximal activity (AC50) is 0.467 µM (active).

With `C=CC(=O)OCC(F)(F)C(F)(F)C(F)(F)C(F)(F)C(F)(F)C(F)(F)C(F)(F)C(F)F`, the AC50 is 37.5 µM (active).

Turning to `FC(F)(I)C(F)(F)C(F)(F)C(F)(F)I`, the result was inactive.

Turning to `OCCC(F)(F)C(F)(F)C(F)(F)C(F)(F)C(F)(F)C(F)(F)F`, the AC50 was 50.2 µM (active).

For `OCCC(F)(F)C(F)(F)C(F)(F)C(F)(F)C(F)(F)C(F)(F)C(F)(F)C(F)(F)F`, the compound was called inactive.
